A short description of assay [1]: NCI Yeast Anticancer Drug Screen. Data for the rad50 strain (AID 155).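 Note: 0% = growth of vehicle-only cultures of the same strain.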 As to conditions: S. cerevisiae rad50 strain growth inhibition, stronger effect = higher value. A digest of the protocol: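 Readout: growth inhibition relative to vehicle-treated cultures. Compound exposure was carried out in a genetically defined yeast strain deficient in DNA damage repair.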
A short description of assay [2]: NCI Yeast Anticancer Drug Screen. Data for the mec2-1 strain (AID 157). As to conditions: S. cerevisiae mec2-1 strain, stronger effect = higher value. A digest of the protocol: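 Cells of the genetically defined mec2-1 yeast strain are incubated with test compound. Inhibition of growth is calculated against vehicle-treated controls.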
A short description of assay [3]: NCI Yeast Anticancer Drug Screen. Data for the sgs1 mgt1 strain (AID 161).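 Note: 0% = growth of cultures given vehicle only.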 As to conditions: S. cerevisiae sgs1 mgt1 strain, stronger effect = higher value. A digest of the protocol: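 Read-out: growth inhibition vs vehicle controls. Cells: mutant yeast strain deficient in DNA damage repair.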
Assay [4] can be described thus: NCI Yeast Anticancer Drug Screen. Data for the cln2 rad14 strain (AID 165).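 Note: 0% = growth equal to vehicle treated cultures.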 As to conditions: S. cerevisiae cln2 rad14 strain, stronger effect = higher value. The essentials:
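The screen exposed genetically defined yeast (cln2 rad14) to test compounds and scored growth inhibition relative to vehicle-treated controls.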

Assay [5] is described as follows: NCI Yeast Anticancer Drug Screen. Data for the bub3 strain (AID 167). As to conditions: S. cerevisiae bub3 mutant strain, stronger effect = higher value. The essentials: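 Readout: yeast growth inhibition, expressed relative to vehicle-only wells. The test organism is a mutant strain from a panel with lesions in DNA repair or checkpoint genes.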
The nature of assay [6]: NCI Yeast Anticancer Drug Screen. Data for the mlh1 rad18 strain (AID 175). As to conditions: S. cerevisiae mlh1 rad18 strain growth inhibition, stronger effect = higher value. The essentials: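 Compound-treated yeast growth, normalised to vehicle controls. Strain bears defined DNA repair mutations.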
Where [7] appears, read: at 5.0 µM (retest, dose inferred, filed as 0.5).
Where [8] appears, read: at 50.0 µM (retest, dose inferred, filed as 5.0).

SMILES strings stand for the structures. Values joined by “and” are separate entries in the source; they are usually repeats but may differ in a detail not shown here. Equal entries are not always repeated. About 79,000 compounds went through this panel and 15% of them were active in at least one assay; those are over-represented in the sample as a whole. Some compounds were tested as several samples or in several runs, with calls that do not always agree. Active and inactive are the calls of the source. Cut-off read from the data, not from the text of the source: active = growth inhibition above about 70%; inactive = the rest.

Take `O=C1c2cc3c(cc2CC12Cc1ccccc1C2)CCC3`: the growth inhibition in assay [1] (setting [7]) is 23% (inactive); in assay [1] (setting [8]), 21% (inactive); in assay [1] (at 50.0 µM), 20% (inactive); in assay [2] (setting [7]) it was 15% (inactive); in assay [2] (setting [8]), 15% (inactive); in assay [2] (at 50.0 µM), 2.25% (inactive). Besides, the growth inhibition in assay [3] (setting [7]) was 22% (inactive); in assay [3] (setting [8]), 54% (inactive); in assay [3] (at 50.0 µM) it was 46.9% (inactive); in assay [4] (setting [7]), 10% (inactive); in assay [4] (setting [8]), 16% (inactive); in assay [4] (at 50.0 µM) it was 16.8% (inactive). Also, the growth inhibition in assay [5] (setting [7]) was 24% (inactive); in assay [5] (setting [8]), 51% (inactive); in assay [5] (at 50.0 µM), 50% (inactive); in assay [6] (setting [7]), 19% (inactive); in assay [6] (setting [8]), 23% (inactive); in assay [6] (at 50.0 µM), 17.4% (inactive).

Consider `C=C(C)C(=O)Oc1ccc(NC(=O)c2ccccc2)ccc1=O`, for which the growth inhibition was 5% (inactive) and -1% (inactive) in assay [1] (setting [7]); 96% (active) and 95% (active) in assay [1] (setting [8]); 92.5% (active) and 96.7% (active) in assay [1] (at 50.0 µM); 2% (inactive) and 26% (inactive) in assay [2] (setting [7]); 96% (active) in assay [2] (setting [8]); 75.2% (active) and 83.6% (active) in assay [2] (at 50.0 µM). For the same compound, the growth inhibition is 7% (inactive) and 19% (inactive) in assay [3] (setting [7]); 95% (active) and 98% (active) in assay [3] (setting [8]); 96% (active) and 94.3% (active) in assay [3] (at 50.0 µM); -1% (inactive) and 1% (inactive) in assay [4] (setting [7]); 92% (active) in assay [4] (setting [8]); 89.5% (active) and 83.8% (active) in assay [4] (at 50.0 µM). The growth inhibition in assay [5] (setting [7]) is 5% (inactive) and 0% (inactive); in assay [5] (setting [8]), 94% (active) and 93% (active); in assay [5] (at 50.0 µM), 89.5% (active) and 93% (active); in assay [6] (setting [7]) it was 13% (inactive) and 6% (inactive); in assay [6] (setting [8]), 98% (active); in assay [6] (at 50.0 µM), 96.8% (active) and 96.6% (active).

Turning to `CC1(C)CC(=O)C2=C(C1)OC1=C(CC(C)(C)CC1=O)C2c1ccccc1Cl` (stereo not drawn), the growth inhibition in assay [1] (setting [7]) was 19% (inactive); in assay [1] (setting [8]), 16% (inactive); in assay [1] (at 50.0 µM) it was -5.65% (inactive); in assay [2] (setting [7]), 12% (inactive); in assay [2] (setting [8]), 13% (inactive); in assay [2] (at 50.0 µM), -7.45% (inactive). Moreover, the growth inhibition in assay [3] (setting [7]) was 8% (inactive); in assay [3] (setting [8]), 10% (inactive); in assay [3] (at 50.0 µM) it was -1.9% (inactive); in assay [4] (setting [7]) it was 37% (inactive); in assay [4] (setting [8]), 33% (inactive); in assay [4] (at 50.0 µM) it was 5.45% (inactive). The growth inhibition in assay [5] (setting [7]) is -11% (inactive); in assay [5] (setting [8]) it was -10% (inactive); in assay [5] (at 50.0 µM) it was 13.2% (inactive); in assay [6] (setting [7]), 17% (inactive); in assay [6] (setting [8]) it was 17% (inactive); in assay [6] (at 50.0 µM), -15.2% (inactive).

`N=C1N(c2ccccc2)C(=S)C(=Nc2ccccc2)N1c1ccccc1`: the growth inhibition in assay [1] (setting [7]) is 16% (inactive); in assay [1] (setting [8]), 99% (active); in assay [1] (at 50.0 µM), 88.5% (active); in assay [2] (setting [7]), -4% (inactive); in assay [2] (setting [8]) it was 99% (active); in assay [2] (at 50.0 µM), 90.8% (active). The growth inhibition in assay [3] (setting [7]) is 8% (inactive); in assay [3] (setting [8]) it was 99% (active); in assay [3] (at 50.0 µM), 84% (active); in assay [4] (setting [7]), 9% (inactive); in assay [4] (setting [8]), 99% (active); in assay [4] (at 50.0 µM), 82% (active). For the same compound, the growth inhibition in assay [5] (setting [7]) was -33% (inactive); in assay [5] (setting [8]) it was 99% (active); in assay [5] (at 50.0 µM), 84.2% (active); in assay [6] (setting [7]), -6% (inactive); in assay [6] (setting [8]), 99% (active); in assay [6] (at 50.0 µM), 87.2% (active).

In the case of `CNC(=O)OCCN1c2ccccc2Sc2ccccc21`, the growth inhibition is -22% (inactive) in assay [1] (setting [7]); 93% (active) in assay [1] (setting [8]); 89.5% (active) in assay [1] (at 50.0 µM); -9% (inactive) in assay [2] (setting [7]); 68% (inactive) in assay [2] (setting [8]); 92% (active) in assay [2] (at 50.0 µM). For the same compound, the growth inhibition in assay [3] (setting [7]) was 8% (inactive); in assay [3] (setting [8]) it was 91% (active); in assay [3] (at 50.0 µM), 93.3% (active); in assay [4] (setting [7]), -1% (inactive); in assay [4] (setting [8]), 82% (active); in assay [4] (at 50.0 µM), 90.3% (active). In addition, the growth inhibition in assay [5] (setting [7]) was 0% (inactive); in assay [5] (setting [8]), 95% (active); in assay [5] (at 50.0 µM) it was 92% (active); in assay [6] (setting [7]) it was -9% (inactive); in assay [6] (setting [8]), 92% (active); in assay [6] (at 50.0 µM) it was 91.5% (active).

As to `COC(=O)[C@]1(C)CCC[C@]2(C)c3cc(C(C)=O)c(C(C)C)cc3CC[C@@H]12`, the growth inhibition in assay [1] (setting [7]) was -1% (inactive); in assay [1] (setting [8]), -11% (inactive); in assay [1] (at 50.0 µM), 92.5% (active) and -4.55% (inactive); in assay [2] (setting [7]), 7% (inactive); in assay [2] (setting [8]), 10% (inactive); in assay [2] (at 50.0 µM) it was 95.5% (active) and -11.9% (inactive). The growth inhibition is -4% (inactive) in assay [3] (setting [7]); -27% (inactive) in assay [3] (setting [8]); 93.5% (active) and -5.45% (inactive) in assay [3] (at 50.0 µM); -1% (inactive) in assay [4] (setting [7]); -2% (inactive) in assay [4] (setting [8]); 99.5% (active) and -40.8% (inactive) in assay [4] (at 50.0 µM). The growth inhibition in assay [5] (setting [7]) is 1% (inactive); in assay [5] (setting [8]) it was 0% (inactive); in assay [5] (at 50.0 µM), 98.5% (active) and -5.05% (inactive); in assay [6] (setting [7]) it was -2% (inactive); in assay [6] (setting [8]), 8% (inactive); in assay [6] (at 50.0 µM), 97% (active) and -12.2% (inactive).
